Where a chain is given by its changes, count along the chain named.

Holding throughout (assay): protein-binding microarray (PBM); PBM: ~300 nM protein, 6 mM HEPES pH 7.8, 80 mM KCl, 0.5 mM EDTA, 0.5 mM EGTA, 6% glycerol, 35 ng/ul poly-dIdC, 1% milk, 1 h, room temperature; Ap Aiptasia and Nv Nematostella (sea anemones) / Co Capsaspora / Aq Amphimedon (sponge) / Dm Drosophila / Hu human; RHD is the Rel homology domain; high values mean tight binding
Common to all, as to settings: dsDNA, one strand shown

One test concerns the target T1, GST-Ap-NF-kB RHD (Exaiptasia pallida (Aiptasia), UniProt A0A913YAJ5 2-422).
T1 sequence: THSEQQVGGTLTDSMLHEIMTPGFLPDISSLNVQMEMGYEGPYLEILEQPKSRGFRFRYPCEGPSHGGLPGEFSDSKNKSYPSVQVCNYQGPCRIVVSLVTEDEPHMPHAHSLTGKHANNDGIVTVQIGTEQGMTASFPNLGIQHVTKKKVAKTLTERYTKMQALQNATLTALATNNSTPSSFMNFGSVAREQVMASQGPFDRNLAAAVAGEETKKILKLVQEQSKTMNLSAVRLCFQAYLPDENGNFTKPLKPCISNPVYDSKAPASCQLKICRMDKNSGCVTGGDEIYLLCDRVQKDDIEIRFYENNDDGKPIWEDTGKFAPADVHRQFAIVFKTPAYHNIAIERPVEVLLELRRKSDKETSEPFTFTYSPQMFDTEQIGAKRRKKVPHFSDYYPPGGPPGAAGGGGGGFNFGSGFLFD

Test [1] deals with T2, GST-Nv-NF-kB (Cys allele) (Nematostella vectensis, UniProt E5G601 2-411).
T2 sequence: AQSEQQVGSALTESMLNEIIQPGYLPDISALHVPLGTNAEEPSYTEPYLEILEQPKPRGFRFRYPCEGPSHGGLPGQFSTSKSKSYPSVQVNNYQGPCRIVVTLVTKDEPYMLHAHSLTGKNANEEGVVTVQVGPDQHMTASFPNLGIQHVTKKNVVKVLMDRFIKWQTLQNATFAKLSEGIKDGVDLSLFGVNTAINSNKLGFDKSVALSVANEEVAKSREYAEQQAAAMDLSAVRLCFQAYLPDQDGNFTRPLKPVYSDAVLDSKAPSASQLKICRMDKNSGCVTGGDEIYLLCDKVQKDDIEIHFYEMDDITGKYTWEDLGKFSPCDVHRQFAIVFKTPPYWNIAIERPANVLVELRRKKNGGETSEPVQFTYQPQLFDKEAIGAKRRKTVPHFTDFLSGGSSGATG

Test [2] has as its target T3, GST-Nv-NF-kB (Ser allele) (Nematostella vectensis, UniProt A7UNT2 2-411).
T3 sequence: T2 sequence with Q21R, C66S, S207N, E215Q, V217A, E225K, A268E, D399E

In a further test the target is T4, GST-Co-NF-kB (Capsaspora owczarzaki, UniProt F1ARL5 200-546).
T4 sequence: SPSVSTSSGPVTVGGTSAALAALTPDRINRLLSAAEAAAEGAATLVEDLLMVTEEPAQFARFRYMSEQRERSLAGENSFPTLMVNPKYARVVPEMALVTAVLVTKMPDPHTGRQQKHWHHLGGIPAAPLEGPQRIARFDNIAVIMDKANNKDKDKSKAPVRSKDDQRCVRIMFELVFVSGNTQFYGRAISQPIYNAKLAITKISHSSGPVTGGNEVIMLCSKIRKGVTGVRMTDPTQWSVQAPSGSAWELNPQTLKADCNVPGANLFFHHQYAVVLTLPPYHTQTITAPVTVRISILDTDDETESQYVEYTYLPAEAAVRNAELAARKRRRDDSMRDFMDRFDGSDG

The target of another test is T5, GST-Dm-Relish (Drosophila melanogaster, UniProt Q94527 99-473).
T5 sequence: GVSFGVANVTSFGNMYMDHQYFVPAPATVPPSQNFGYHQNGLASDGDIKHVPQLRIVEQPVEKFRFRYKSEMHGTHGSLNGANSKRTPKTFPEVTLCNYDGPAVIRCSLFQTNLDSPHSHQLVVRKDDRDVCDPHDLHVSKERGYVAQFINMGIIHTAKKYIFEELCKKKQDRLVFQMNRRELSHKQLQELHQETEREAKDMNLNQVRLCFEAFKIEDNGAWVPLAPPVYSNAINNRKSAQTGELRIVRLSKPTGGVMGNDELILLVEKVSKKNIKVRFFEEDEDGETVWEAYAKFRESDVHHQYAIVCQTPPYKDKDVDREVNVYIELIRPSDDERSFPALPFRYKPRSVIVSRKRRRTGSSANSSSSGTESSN

In the next test the target is T6, GST-Aq-NF-kB (Amphimedon queenslandica, UniProt A9Y5G7 2-389).
T6 sequence: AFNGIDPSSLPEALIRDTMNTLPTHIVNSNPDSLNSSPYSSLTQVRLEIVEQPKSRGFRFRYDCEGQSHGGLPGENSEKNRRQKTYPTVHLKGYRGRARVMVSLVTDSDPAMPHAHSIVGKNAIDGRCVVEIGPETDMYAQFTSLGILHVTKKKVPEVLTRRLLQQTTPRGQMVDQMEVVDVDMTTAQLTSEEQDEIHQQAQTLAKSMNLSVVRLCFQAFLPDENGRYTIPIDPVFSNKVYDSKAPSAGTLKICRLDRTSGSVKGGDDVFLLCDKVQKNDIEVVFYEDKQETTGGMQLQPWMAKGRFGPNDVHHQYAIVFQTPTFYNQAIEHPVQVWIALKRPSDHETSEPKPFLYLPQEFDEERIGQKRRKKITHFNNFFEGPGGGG

A further test has as its target GST-Hu-p50 (Homo sapiens, UniProt P19838 7-356).

GST-Hu-p50, sequence (P19838 7-356): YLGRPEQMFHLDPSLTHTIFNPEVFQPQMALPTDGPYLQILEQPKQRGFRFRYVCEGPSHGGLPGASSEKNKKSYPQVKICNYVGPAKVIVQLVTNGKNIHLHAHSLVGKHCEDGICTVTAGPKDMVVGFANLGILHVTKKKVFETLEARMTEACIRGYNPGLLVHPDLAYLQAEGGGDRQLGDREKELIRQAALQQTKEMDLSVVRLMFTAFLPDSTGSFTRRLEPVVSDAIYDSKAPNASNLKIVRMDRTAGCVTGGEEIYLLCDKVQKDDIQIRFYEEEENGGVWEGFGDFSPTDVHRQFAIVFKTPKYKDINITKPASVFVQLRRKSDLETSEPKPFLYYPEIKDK

“CCGATTAACATCAAAATTTCCCGTGATGTTAATCGGGTCTTGATTCGCTTGACGCTGCTG”: the binding signal with GST-Ap-NF-kB RHD is 4.72 z-score; in test [1], 6.89 z-score; in test [2], 6.74 z-score; in the test with GST-Co-NF-kB, 6.32 z-score; in the test with GST-Dm-Relish, 4.72 z-score; in the test with GST-Aq-NF-kB, 6.67 z-score. The binding signal with GST-Hu-p50 amounted to 4.8 z-score.
Regarding “CCGATTAACATCAGGGGCCCCCCTGATGTTAATCGGGTCTTGATTCGCTTGACGCTGCTG”, the binding signal stood at 7.09 z-score with GST-Ap-NF-kB RHD; 3.78 z-score in test [1]; 2.88 z-score in test [2]; 3.01 z-score in the test with GST-Co-NF-kB; 7.07 z-score in the test with GST-Dm-Relish; 7.54 z-score with GST-Aq-NF-kB. In addition, the binding signal with GST-Hu-p50 was 4.57 z-score.
For the sequence “CCGATTAACATCACGGGGGATTATGATGTTAATCGGGTCTTGATTCGCTTGACGCTGCTG”, the binding signal stood at 7.59 z-score in the test with GST-Ap-NF-kB RHD; 6.57 z-score in test [1]; 7 z-score in test [2]; 6.84 z-score with GST-Co-NF-kB; 6.41 z-score with GST-Dm-Relish; 5.87 z-score in the test with GST-Aq-NF-kB. The sequence also gave a binding signal in the test with GST-Hu-p50 of 6.67 z-score.
For “CCGATTAACATCAGGGGGGTAACTGATGTTAATCGGGTCTTGATTCGCTTGACGCTGCTG”, the binding signal with GST-Ap-NF-kB RHD amounted to 5.83 z-score; in test [1], 4.16 z-score; in test [2], 4.34 z-score; with GST-Co-NF-kB, 6.37 z-score; with GST-Dm-Relish, 4.31 z-score; with GST-Aq-NF-kB, 4.37 z-score. Besides, the binding signal in the test with GST-Hu-p50 worked out at 4.07 z-score.
As to “CCGATTAACATCAATATCCCCCATGATGTTAATCGGGTCTTGATTCGCTTGACGCTGCTG”, the binding signal in the test with GST-Ap-NF-kB RHD was determined as 6.62 z-score; in test [1] it was 4.94 z-score; in test [2] it was 5.43 z-score; with GST-Co-NF-kB, 6.5 z-score; with GST-Dm-Relish it was 3.73 z-score; with GST-Aq-NF-kB, 4.55 z-score. For the same sequence, in the test with GST-Hu-p50, the binding signal came to 5.2 z-score.
Take “CCGATTAACATCAGGGGATTCGATGATGTTAATCGGGTCTTGATTCGCTTGACGCTGCTG”: the binding signal turned out to be 5.58 z-score in the test with GST-Ap-NF-kB RHD; 5.21 z-score in test [1]; 7.7 z-score in test [2]; 2.24 z-score with GST-Co-NF-kB; 3.8 z-score with GST-Dm-Relish; 3.6 z-score with GST-Aq-NF-kB. Besides, the binding signal in the test with GST-Hu-p50 was determined as 5.33 z-score.
As to “CCGATTAACATCACCCTCCCCCCTGATGTTAATCGGGTCTTGATTCGCTTGACGCTGCTG”, the binding signal was 4.55 z-score with GST-Ap-NF-kB RHD; 4.25 z-score in test [1]; 4.55 z-score in test [2]; 6.06 z-score in the test with GST-Co-NF-kB; 3.66 z-score with GST-Dm-Relish; 3.9 z-score with GST-Aq-NF-kB. In the test with GST-Hu-p50, this sequence showed a binding signal of 4.13 z-score.
Regarding “CCGATTAACATCAGATTTTCCCATGATGTTAATCGGGTCTTGATTCGCTTGACGCTGCTG”, the binding signal with GST-Ap-NF-kB RHD is 3.85 z-score; in test [1] it was 5.14 z-score; in test [2], 6.26 z-score; in the test with GST-Co-NF-kB, 5 z-score; with GST-Dm-Relish, 1.26 z-score; with GST-Aq-NF-kB, 4.25 z-score. The same sequence gave a binding signal in the test with GST-Hu-p50 of 3.82 z-score.
Regarding “CCGATTAACATCACCAAATCCCCTGATGTTAATCGGGTCTTGATTCGCTTGACGCTGCTG”, the binding signal in the test with GST-Ap-NF-kB RHD amounted to 6.97 z-score; in test [1], 6.55 z-score; in test [2] it was 9.44 z-score; with GST-Co-NF-kB, 3.02 z-score; in the test with GST-Dm-Relish, 4.48 z-score; with GST-Aq-NF-kB, 4.54 z-score. In the test with GST-Hu-p50, this sequence registered a binding signal of 6.6 z-score.

These data come from PMC5700166.
